Test results as given in PubChem BioAssay (EPA / NIEHS).
Records with an inconclusive call do not appear. Activity calls are given as the source filed them. The calls were made as follows, unless noted: active = hit-call score of the fitted dose curve at least 0.9, where 1 is the maximum; inactive = score below 0.9.

Experiments:
[1] = read-out: Tumor necrosis factor (Homo sapiens) (UniProt P01375); test: BSK_BT_xTNFa: BioMAP Diversity Plus: BT Assay for Tumor necrosis factor alpha (TNF-alpha) Biomarker Activity (AID 2284230); conditions: primary human B cells with PBMC
How it was run: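 Human primary co-culture of B cells and peripheral blood mononuclear cells; TNF-alpha in supernatant, 24 h post-dose, Luminex multiplex; DMSO = baseline.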

[2] = read-out: Vascular cell adhesion molecule 1 (VCAM1), VCAM1 (gene 7412); test: BSK_MyoF_VCAM1: BioMAP Diversity Plus: MyoF Assay for Vascular cell adhesion molecule 1 (VCAM1) Biomarker Activity (AID 2284231); conditions: primary human lung fibroblasts
How it was run: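 Primary human lung fibroblasts (BioMAP MyoF system) dosed with chemical, VCAM-1 measured by ELISA 24 hours later. Fitted in the positive direction against DMSO; parallel SRB staining assessed cytotoxicity.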

[3] = read-out: Collagen III, COL3A1 (gene 1281); test: BSK_MyoF_CollagenIII: BioMAP Diversity Plus: MyoF Assay for Collagen III Biomarker Activity (AID 2284239); conditions: primary human lung fibroblasts
How it was run: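 Primary human lung fibroblasts (BioMAP MyoF system) exposed 24 h. Collagen III measured by ELISA; positive-direction fit relative to DMSO.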

[4] = read-out: Interleukin 17F (IL17F), IL17F (gene 112744); test: BSK_BT_xIL17F: BioMAP Diversity Plus: BT Assay for Interleukin 17F (IL17F) Biomarker Activity (AID 2284243); conditions: primary human B cells with PBMC
How it was run: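 Human PBMC co-cultured with B cells, compound exposure 24 h; secreted IL-17F quantified by Luminex xMAP, referenced to DMSO control. PBMC viability measured in parallel by Alamar Blue reduction.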

[5] = read-out: Actin alpha 1 (ACTA1), ACTA1 (gene 58); test: BSK_MyoF_ACTA1: BioMAP Diversity Plus: MyoF Assay for Actin alpha 1 (ACTA1) Biomarker Activity (AID 2284244); conditions: primary human lung fibroblasts
How it was run: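 Human lung fibroblasts (MyoF system) dosed with test chemical for 24 h; α-SMA measured by ELISA. Gain of signal fitted relative to DMSO negative control as baseline.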

[6] = read-out: Interleukin 2 (IL2), IL2 (gene 3558); test: BSK_BT_xIL2: BioMAP Diversity Plus: BT Assay for Interleukin 2 (IL2) Biomarker Activity (AID 2284245); conditions: primary human B cells with PBMC
How it was run: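 Human B cells co-cultured with PBMC, exposed to test chemical for 24 h. Secreted IL-2 quantified by Luminex xMAP bead immunoassay; activity fitted in the positive direction relative to DMSO vehicle baseline.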

[7] = read-out: Basic fibroblast growth factor (bFGF), FGF2 (gene 2247); test: BSK_MyoF_bFGF: BioMAP Diversity Plus: MyoF Assay for Basic fibroblast growth factor (bFGF) Biomarker Activity (AID 2284246); conditions: primary human lung fibroblasts
How it was run: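 Human lung fibroblasts were dosed with chemicals and bFGF was quantified by ELISA 24 h later. Activity was fitted in the gain-of-signal direction relative to DMSO as negative control and baseline. Parallel SRB total-protein staining tracked overt cytotoxicity.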

[8] = read-out: Collagen IV, COL4A1 (gene 1282); test: BSK_MyoF_CollagenIV: BioMAP Diversity Plus: MyoF Assay for Collagen IV Biomarker Activity (AID 2284247); conditions: primary human lung fibroblasts
How it was run: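 Primary human lung fibroblasts were exposed to test chemicals and sampled 24 h after dosing. Collagen IV levels were measured by ELISA and fitted in the positive direction against DMSO as negative control and baseline.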

[9] = CCTE_Mundy_HCI_hNP1_Casp3_7: CCTE's Caspase-Glo 3/7 Assay in human neuroprogenitor cells for Apoptosis, Mundy Lab (AID 2284240)
How it was run: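 Luminescent caspase-3/7 readout, 26.5 h post-dose, in human neural progenitor cells from WA09 embryonic stem cells. Cells grew 40–44 h at 37 °C, 5% CO2 before chemical addition. Activity analysed as signal increase over DMSO baseline.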

[10] = CCTE_Mundy_HCI_hNP1_CellTiter: CCTE's Cell Titer-Glo 2 Assay in human neuroprogenitor cells for Viability, Mundy Lab (AID 2284241; active = hit-call score of the fitted dose curve at least 0.9, where 1 is the maximum)
How it was run: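 Viability read as luminescent ATP content (CellTiter-Glo, 30 min room temperature) twenty-four hours after dosing, relative to DMSO. Cells: WA09-derived hNP1 neuroprogenitors on poly-L-ornithine/laminin, plated 40 to 44 hours before chemical.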

[11] = read-out: Monokine induced gamma interferon (MIG), CXCL9 (gene 4283); test: BSK_KF3CT_MIG: BioMAP Diversity Plus: KF3CT Assay for Monokine induced gamma interferon (MIG) Biomarker Activity (AID 2284248); conditions: primary human keratinocytes with fibroblasts
How it was run: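 Human keratinocyte–foreskin fibroblast co-culture; MIG measured by ELISA 24 h after chemical dosing, fitted upward versus DMSO. Cytotoxicity was assessed in parallel cultures by SRB total-protein staining read at 560 nm.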

[12] = read-out: Vascular cell adhesion molecule 1 (VCAM1), VCAM1 (gene 7412); test: BSK_BF4T_VCAM1: BioMAP Diversity Plus: BF4T Assay for Vascular cell adhesion molecule 1 (VCAM1) Biomarker Activity (AID 2284249); conditions: primary human bronchial epithelial cells with fibroblasts
How it was run: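 Human bronchial epithelial cell and dermal fibroblast co-culture exposed 24 h. VCAM-1 measured by ELISA; parallel SRB total-protein staining for cytotoxicity. Fitted in positive direction relative to DMSO.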

[13] = read-out: Collagen I, COL1A1 (gene 1277); test: BSK_hDFCGF_CollagenI: BioMAP Diversity Plus: hDFCGF Assay for Collagen I Biomarker Activity (AID 2284250); conditions: primary human foreskin fibroblasts
How it was run: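 Primary human foreskin fibroblasts (hDFCGF system) exposed to chemical for 24 h; Collagen I measured by ELISA. Activity fitted in the positive direction relative to DMSO baseline, with SRB total-protein staining in parallel cultures for overt cytotoxicity.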

[14] = TAMU_HCS_1.5hr_SingleDonor1434_Cytotoxicity: Cytotoxicity Assessment using High-content Screening (HCS) Fluorescent Imaging for the Texas A&M University (TAMU) 1.5-hr Human Induced Pluripotent Stem Cell (iPSC)-derived Cardiotoxicity Assay (AID 2284234; active = hit-call score of the fitted dose curve at least 0.9, where 1 is the maximum)
How it was run: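 Human iPSC-derived cardiomyocytes dosed at 0.2, 1, 10, 100 uM final (0.5% DMSO) for 90 min at 37 C. Hoechst 33342-stained nuclei counted by 10x high-content imaging; POD is EC10, a 10% drop in total cell count versus DMSO.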

Measured: AC50

Tumor necrosis factor (Homo sapiens), sequence (P01375 whole entry, looked up): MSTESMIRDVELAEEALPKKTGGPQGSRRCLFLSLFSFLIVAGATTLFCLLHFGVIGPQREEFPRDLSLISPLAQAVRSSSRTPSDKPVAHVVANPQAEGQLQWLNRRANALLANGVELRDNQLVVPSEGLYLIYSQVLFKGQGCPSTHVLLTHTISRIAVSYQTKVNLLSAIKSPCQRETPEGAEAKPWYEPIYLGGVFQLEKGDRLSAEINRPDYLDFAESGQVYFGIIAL

O=S(=O)(c1ccc(Cl)cc1)c1ccc(Cl)cc1
inactive: [1] | [2] | [3] | [4] | [5] | [6] | [7] | [8]

CCOP(=S)(OCC)Oc1ccc(S(C)=O)cc1 (stereo unspecified)
inactive: [1] | [2] | [3] | [4] | [5] | [6] | [7] | [8]

COP(=S)(OC)Oc1c(Cl)cc(C)cc1Cl
inactive: [1] | [2] | [3] | [4] | [5] | [6] | [7] | [8]

CC(C)CCCCCCOC(=O)c1ccccc1C(=O)OCCCCCCC(C)C
inactive: [1] | [2] | [3] | [4] | [5] | [6] | [7] | [8]

COc1cc(OC)nc(NC(=O)NS(=O)(=O)c2ncccc2C(=O)N(C)C)n1
inactive: [1] | [2] | [3] | [4] | [5] | [6] | [7] | [8]

COP(=S)(OC)Oc1cc(Cl)c(Cl)cc1Cl
inactive: [1] | [3] | [4] | [6] | [7] | [8]
active: [2] 31.1 µM | [5] 31.9 µM

Nc1ncc([N+](=O)[O-])s1
inactive: [1] | [2] | [3] | [4] | [5] | [6] | [7] | [8]

O=C(OC1CCCCC1)c1ccccc1C(=O)OC1CCCCC1
active: [1] 32.1 µM | [2] 20.9 µM | [3] 16.6 µM | [4] 30.8 µM | [5] 12.5 µM | [6] 30.9 µM
inactive: [7] | [8]

C(=NC1CCCCC1)=NC1CCCCC1
active: [1] 10.9 µM | [2] 11.8 µM | [3] 7.83 µM | [4] 13.4 µM | [5] 7.21 µM | [6] 10.7 µM | [7] 11.9 µM | [8] 12.4 µM

Oc1ccc(-c2ccccc2)cc1
active: [3] 0.414 µM
inactive: [1] | [2] | [4] | [5] | [6] | [7] | [8]

O=C(O)C(F)(F)C(F)(F)C(F)(F)C(F)(F)C(F)(F)C(F)(F)F
not listed: [14]
inactive: all other assays above

CCOP(=S)(OCC)SCCS(=O)(=O)CC
inactive: [1] | [2] | [3] | [4] | [5] | [7] | [8]
active: [6] 23.9 µM

Nc1cccc2ccccc12
active: [3] 14.5 µM
inactive: [1] | [2] | [4] | [5] | [6] | [7] | [8]

CC1(C)Cc2cccc(O)c2O1
inactive: [1] | [2] | [3] | [4] | [5] | [6] | [7] | [8]

O=[N+]([O-])c1ccc2c3c(cccc13)CC2
inactive: [1] | [2] | [3] | [4] | [5] | [6] | [7] | [8]

COP(=S)(OC)Oc1ccc(S(=O)(=O)N(C)C)cc1
inactive: [1] | [2] | [3] | [4] | [5] | [6] | [7] | [8]

NC(=S)Nc1ccccc1
inactive: [1] | [2] | [3] | [4] | [5] | [6] | [7] | [8]

ClC(Cl)=C(Cl)C(Cl)=C(Cl)Cl
active: [3] 3.97 µM | [5] 3.97 µM
inactive: [1] | [2] | [14] | [4] | [6] | [7] | [8]

CC(C)c1ccc(CO)cc1
inactive: [1] | [2] | [3] | [4] | [5] | [6] | [7] | [8]

COC[C@H](C)N(C(=O)CCl)c1c(C)csc1C
inactive: [1] | [2] | [3] | [4] | [5] | [6] | [7] | [8]
